# Assay outcomes as filed in PubChem BioAssay.
# TEAD-YAP block – TEAD-YAP interaction inhibition; HEK-TIYL cells, TEAD-Gal4/YAP UAS-luciferase luminescence; inhibition, % at 9.12 µM; 640,000 compounds, 1.4% hits; AID 1259422; in the data active means inhibition above about 32%;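 further: 0% = median of test compound wells and 100% = reference inhibitor wells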
# GPR151 ag – human GPR151 activation; Q8TDV0; PathHunter beta-arrestin GPR151 cells, luminescence; activation, % at 11.2 µM; 650,000 compounds, 1% hits; AID 1508602; in the data active means activation above about 4.9%;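 further: 0% = median of compound wells and 100% = cells with positive control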
# MITF inh – human MITF inhibition, primary screen; AlphaScreen MITF homodimerization, bead proximity signal; O75030; inhibition, % at 2.6 µM; 650,000 compounds, 0.91% hits; AID 1259374; in the data active means inhibition above about 50%;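 further: 0% = vehicle wells with protein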
# Target sequence (O75030 whole entry, looked up): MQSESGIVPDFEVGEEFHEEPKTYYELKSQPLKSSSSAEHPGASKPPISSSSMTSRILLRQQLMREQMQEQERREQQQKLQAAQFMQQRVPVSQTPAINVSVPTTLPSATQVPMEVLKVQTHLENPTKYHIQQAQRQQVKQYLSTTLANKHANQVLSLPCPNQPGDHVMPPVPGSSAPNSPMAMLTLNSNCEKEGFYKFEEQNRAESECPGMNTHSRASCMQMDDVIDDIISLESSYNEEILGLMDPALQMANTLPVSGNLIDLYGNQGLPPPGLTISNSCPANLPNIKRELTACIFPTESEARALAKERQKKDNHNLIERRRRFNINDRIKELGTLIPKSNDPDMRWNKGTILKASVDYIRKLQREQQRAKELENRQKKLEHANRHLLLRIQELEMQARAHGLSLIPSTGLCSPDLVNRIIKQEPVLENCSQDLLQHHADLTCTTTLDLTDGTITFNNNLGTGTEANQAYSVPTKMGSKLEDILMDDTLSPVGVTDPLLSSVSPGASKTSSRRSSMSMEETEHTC
# FBW7 act – activators of human E3 ligase FBW7; Q969H0; AlphaScreen FBW7–phospho-cyclin E peptide binding, activator screen; normalized activity (activation), % at 26.1 µM; 650,000 compounds, 0.13% hits; AID 1259310; in the data active means normalized activity above about 1.9%;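 further: purified mutant Fbw7 with reduced substrate affinity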
# The depositor's hits bear a star. Compounds with a hit are over-represented: about 3.5% of the library has one in this group of screens.
SMILES,TEAD-YAP block,GPR151 ag,MITF inh,FBW7 act
COc1ccc(-n2cc(C(=O)NCCCN3CCCCCC3)c3ccccc3c2=O)cc1,1,-1,-6,0
Nc1ccc(C(=O)Nc2cccc(O)c2)cc1,59*,-5,20,0
Cc1nc2sccn2c1CN1CCc2ccc(NC(=O)C3CCCO3)cc2C1 (centres undefined),37*,1,12,0
COc1cccc(-c2cn3cc(-c4ccc(F)cc4)nc3n2C)c1,70*,1,1,0
COc1ccc(O)c(/C=N/NC(=S)Nc2cccc(C(=O)O)c2)c1,6,-2,104*,-1
COc1cc(/C=N/NC(=O)c2ccccc2NC(=O)c2ccc([N+](=O)[O-])cc2)ccc1O,72*,-2,-10,0
CC(=O)Nc1ccc(NC(=O)C2CCN(c3nc4ccccc4s3)CC2)cc1,36*,-2,43,0
Cc1ccccc1OCc1nc2ccc(-c3ccnc(N)n3)cc2[nH]1,52*,1,6,0
COc1cc(OC)cc(C(=O)Nc2ccc(S(=O)(=O)Nc3nccc(C)n3)cc2)c1,-13,1,14,2.0*
Cc1ccccc1-n1c(SCC(=O)Nc2nccs2)nnc1-c1ccccn1,37*,0,2,0
O=C(Nc1ccc2c(c1)CN(C(=O)c1cscn1)CC2)c1ccccc1Cl,-22,-1,9,1
CC(=O)Nc1ccc(/C=c2\sc3nc4ccccc4n3c2=O)cc1,57*,0,11,0
CN(CC(=O)Nc1ccc(F)cc1)S(=O)(=O)c1cccc2cnccc12,21,-2,-2,0
CC(NC(=O)CSc1nnnn1-c1ccccc1)C1CC2CCC1C2 (centres undefined),0,0,-9,0
CCCCCOc1ccc(Br)cc1/C(C)=N/NC1=NCCN1,62*,0,-1,0
COc1ccc(Nc2nc(-c3c(C)nc4ccccn34)cs2)cc1,62*,1,0,0
CCc1nnc(NC(=O)CN2CCN(c3ccc(C(C)=O)cc3)CC2)s1,32*,-1,-9,0
Cc1ccc(N=Cc2sc3ccccc3c2O)cc1,80*,-10,4,0
COc1ccc(CCNc2nc(NC3CCC(O)CC3)nc3c2ncn3-c2ccsc2)cc1 (centres undefined),48*,2,20,0
CCOCCCNC1CCN(c2nc(C)c3cc(OC)ccc3n2)CC1,49*,1,-5,0
Cc1cc(=O)oc2cc(OC(=O)c3ccco3)ccc12,-1,0,15,0
O=C(COC(=O)c1ccc([N+](=O)[O-])o1)NC(=O)Nc1ccc2c(c1)OCCO2,37*,0,-3,0
Oc1ccc(CCNc2nc(-c3ccc(N4CCOCC4)nc3)nc3c2ncn3-c2ccccc2)cc1,41*,3,12,1
Cc1cc(Cl)cc2sc(N(Cc3ccco3)C(=O)C3=COCCO3)nc12,-20,2,12,0
CC(C)CCNC(=O)Cn1c(=S)[nH]c2ccccc2c1=O,-2,0,13,0
SMILES,TEAD-YAP block,GPR151 ag,MITF inh,FBW7 act
CCC(CC)C(=O)Nc1cccc(C(=O)Nc2cc(C(=O)OC)cc(C(=O)OC)c2)c1,3,-1,4,0
COc1cc(/C=C(\C#N)C(=O)Nc2ccc(Cl)cc2)cc([N+](=O)[O-])c1O,8,-1,23,1
COc1ccc(-c2cc(C(=O)O)c3ccccc3n2)cc1,-7,1,21,0
COC(=O)c1cc2sccc2n1CC(=O)Cc1ccc(OC)cc1OC,50*,-1,14,0
CCCCOc1ccccc1/C=C1/C(=O)ON=C1c1ccccc1,-9,1,68*,0
Oc1cccc(-c2cnc3c(N4CCOCC4)nccn23)c1,80*,0,10,-1
CC(C)(C)c1ccc(C(=O)Nc2ccccn2)cc1,84*,-10,15,0
Cc1sc(NC(=O)CN(C(=O)c2ccco2)C2CCCCC2)c(C(N)=O)c1C,-3,0,15,0
COc1cc(Nc2nc3ccc(C)cc3n3cnnc23)cc(OC)c1OC,34*,1,20,0
Oc1ccc(N=Cc2sc3ccccc3c2O)cc1,20,2,7,0
c1cc(N2CCOCC2)ccc1Nc1nc(Nc2ccc(N3CCOCC3)cc2)c2ncn(C3CCCCC3)c2n1,7,-1,52*,0
COc1ccccc1C1C(C#N)=C(N)OC2=C1C(=O)CC(c1ccccc1)C2 (centres undefined),-11,1,9,0
Cc1ccc(/C=C2\C(=O)NC(=O)N(c3ccc(F)cc3)C2=O)o1,2,1,0,0
Cc1ccc2oc(-c3ccc(Cl)c(N)c3)nc2c1,68*,-10,7,0
COc1cc(C(=O)Nc2ccc(NC(=O)c3cccs3)cc2)ccc1OCc1ccc(Cl)cc1,4,1,6,0
COc1ccccc1N1CCN(c2ncnc3sc(C(=O)Nc4cccc(Cl)c4)c(C)c23)CC1,-11,0,7,0
COC(=O)c1c(-c2ccc(Br)cc2)csc1NC(=O)c1ccoc1C,9,-2,18,0
CN(C)c1nc(Oc2ccc(OCC(N)=O)cc2)nc(N(C)C)n1,-7,0,32,0
COc1ccc(-c2cc(C(F)(F)F)c3nc(OC(C)C(C)=O)oc3n2)cc1OC (centres undefined),81*,2,-1,0
O=C1CCC(C(=O)Nc2ccc(F)c([N+](=O)[O-])c2)=NN1,-7,-2,18,0
COc1ccc(SCCC(=O)Nc2nc3ccccc3s2)cc1,0,1,8,1
O=C(N/N=C\c1c[nH]c2ccccc12)c1ccc(O)cc1,-3,0,1,0
COc1ccccc1OCCN1CCN(c2ccccc2)CC1,14,0,-1,0
CC(C)(C)NC(=O)C1N(C2CCCC2)C(=O)C2C(C(=O)NC3CCCC3)C3(C)C=CC21O3 (centres undefined),-2,0,-15,0
Cc1c(C(=O)NCc2cccnc2)sc2ncnc(N3CCN(c4ccccn4)CC3)c12,35*,0,5,0
SMILES,TEAD-YAP block,GPR151 ag,MITF inh,FBW7 act
COc1ccc(Cl)cc1/C=C1/C(=O)ON=C1C,10,0,35,0
CCn1c(SCC(=O)Nc2cccc([N+](=O)[O-])c2)nnc1-c1ccccc1O,32*,0,-3,0
O=C(O)COc1ccc(N2C(=O)c3ccccc3C2=O)cc1,-2,-1,16,0
Cn1c(=O)c2c(nc(Oc3ccc4c(c3)OCO4)n2Cc2ccc(F)cc2Cl)n(C)c1=O,3,0,9,0
Cc1ccc(C(=O)Nc2ccc3c(c2)OCCO3)cc1,0,1,-19,0
Cc1cccc(NC(c2ccc(C(F)(F)F)cc2)c2ccc3cccnc3c2O)n1 (centres undefined),77*,-1,7,-1
O=C(Nc1ccc2c(c1)OCCO2)c1ccc(F)cc1,43*,-6,-15,0
